Reference: PubChem BioAssay (Tox21)
Results filed as inconclusive are left out. Calls of active or inactive are those of the source. Unless noted, calls follow the shape of the full dose curve.

Assays:
[1] = qHTS assay to identify small molecule antagonists of the vitamin D receptor (VDR) signaling pathway - cell viability counter screen (AID 743225; active = well fitted curve in the direction sought with a large enough effect in the repeat runs; an effect the other way counts as inactive or inconclusive; also: % is scaled to controls: 0 for no effect and ±100 for the full control effect; nearly all actives have a fitted effect of over 50% in size)
In short: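 VDR-bla HEK 293T cells, 4 h pre-incubation at 37C, then compound plus 1-alpha,25-dihydroxyvitamin D3 (3 nM final) for 16 h. After the beta-lactamase FRET read, CellTiter-Glo was added to the same wells; luminescence after 30 min at room temperature.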

[2] = qHTS assay to identify small molecule agonists of the NFkB signaling pathway (AID 1159509; active = well fitted curve in the direction sought with a large enough effect in the signal ratio in the repeat runs, not every such curve was filed as active; the % refers to the signal ratio; also: series mostly up to about 61 µM; % is scaled to controls: 0 for no effect and ±100 for the full control effect)
In short: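 Readout: FRET fluorescence, 405 nm excitation, 460/530 nm emission; beta-lactamase expression disrupts FRET. Cells: ME-180 stably carrying NF-kB-driven bla reporter. Compound exposure 5 hr, 37 C, 5% CO2.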

[3] = qHTS assay to identify small molecule agonists of the NFkB signaling pathway - cell viability counter screen (AID 1159515); also: nearly all actives have a fitted effect of over 55% in size; also: potency is read from the fitted curve at half-maximal effect
In short: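 Plate 2,000 NFkB-bla ME-180 cells/well; incubate overnight. Add compounds, 5 hr at 37 C. Add FRET substrate, 1.5 hr RT. Add CellTiter-Glo, 30 min RT; read luminescence.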

[4] = qHTS assay to identify small molecule agonists of the endoplasmic reticulum stress response signaling pathway (AID 1159516; active = well fitted activation curve with a large enough effect in the signal ratio in the repeat runs, not every such curve was filed as active; the % refers to the signal ratio; also: % is scaled to controls: 0 for no effect and ±100 for the full control effect)
In short: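 Beta-lactamase expression from the ER stress response element in HeLa reporter cells is quantified with the LiveBLAzer B/G FRET substrate, read at 405 nm excitation after 2 hr at room temperature, following 5 hr compound treatment at 37 C.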

[5] = qHTS assay to identify small molecule antagonists of the retinoid-related orphan receptor gamma (ROR-gamma) signaling pathway - cell viability counter screen (AID 1159520; active = well fitted curve in the direction sought with a large enough effect in the repeat runs; an effect the other way counts as inactive or inconclusive; also: nearly all actives have a fitted effect of over 50% in size; also: potency is read from the fitted curve at half-maximal effect; as to activity, negative = cytotoxicity: % is scaled to controls: 0 for no effect and ±100 for the full control effect)
In short: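 Tet-on ROR gamma CHO cells (1,000/well) were plated 4 hr, given compounds in DMSO for 2 hr at 37 C, then induced with 1 uM final doxycycline for 16 hr. Viability was read as ATP by CellTiter-Glo luminescence after 30 min.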

[6] = qHTS assay to identify small molecule agonists of the AP-1 signaling pathway - cell viability counter screen (AID 1159525); also: nearly all actives have a fitted effect of over 55% in size
In short: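 Each titration point was normalised to DMSO and tetra n-octyl ammonium bromide controls. The read was Cell Titer Glo luminescence after 30 min at RT, following 5 h compound exposure of ME-180 AP-1-bla cells at 37 °C.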

[7] = qHTS assay to identify small molecule agonists of the AP-1 signaling pathway (AID 1159526); also: % is scaled to controls: 0 for no effect and ±100 for the full control effect
[8] = molecular target: Retinoic acid receptor RXR-alpha (Homo sapiens) (UniProt P19793); assay: qHTS assay to identify small molecule agonists of the RXR signaling pathway (AID 1159527); also: % is scaled to controls: 0 for no effect and ±100 for the full control effect; nearly all actives have a fitted effect of over 35% in size
Sequence of Retinoic acid receptor RXR-alpha (Homo sapiens) (P19793 whole entry, looked up): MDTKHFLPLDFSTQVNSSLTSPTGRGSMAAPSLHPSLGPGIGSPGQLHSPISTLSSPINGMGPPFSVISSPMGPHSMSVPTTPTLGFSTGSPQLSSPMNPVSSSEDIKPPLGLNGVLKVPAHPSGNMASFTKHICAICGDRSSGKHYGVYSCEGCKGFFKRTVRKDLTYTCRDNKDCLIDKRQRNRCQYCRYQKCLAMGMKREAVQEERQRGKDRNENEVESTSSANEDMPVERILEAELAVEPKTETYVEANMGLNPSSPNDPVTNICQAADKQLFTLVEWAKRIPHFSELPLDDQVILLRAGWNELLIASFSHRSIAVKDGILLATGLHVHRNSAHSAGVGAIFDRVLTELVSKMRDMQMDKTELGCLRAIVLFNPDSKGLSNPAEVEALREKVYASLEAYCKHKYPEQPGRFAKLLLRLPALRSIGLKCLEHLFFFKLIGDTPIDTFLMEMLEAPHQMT
In short: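 GeneBLAzer RXR-alpha-UAS-bla HEK 293T cells in medium with 2% charcoal-stripped FBS, pre-incubated 5 hr at 37 C, then exposed to compounds 16 hr. Beta-lactamase reporter read by FRET substrate, 2 hr room temperature, 460/530 nm emission.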

[9] = molecular target: Nuclear receptor ROR-gamma (Homo sapiens) (UniProt P51449); assay: qHTS assay to identify small molecule antagonists of the retinoid-related orphan receptor gamma (ROR-gamma) signaling pathway (AID 1159521; active = well fitted curve in the direction sought with a large enough effect in the repeat runs; an effect the other way counts as inactive or inconclusive; also: nearly all actives have a fitted effect of over 50% in size; also: potency is read from the fitted curve at half-maximal effect)
In short: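 Tet-on RORγ CHO cells carrying a ROR response element–luciferase reporter were pretreated with compounds for 2 h, then induced with 1 uM (final) doxycycline hyclate for 16 h at 37 C. Antagonism was read as decreased ONE-Glo luminescence.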

CCN(CC)CC(=O)Nc1c(C)cccc1C(=O)OC
inactive: Potency [1] | outcome [2] | Potency [3] | Potency [4] | Potency [5] | Potency [6] | outcome [7] | Potency [8]

CCSC(=O)N(CC)CC
inactive: Potency [1] | outcome [2] | Potency [3] | Potency [4] | Potency [5] | Potency [9] | Potency [6] | outcome [7]

CCCCCCC(O)CCOC(C)=O (stereo not given)
inactive: Potency [1] | outcome [2] | Potency [3] | Potency [4] | Potency [5] | Potency [6] | outcome [7] | Potency [8]

CC(=O)OCC1=C(C(=O)O)N2C(=O)[C@@H](NC(=O)CSc3ccncc3)[C@H]2SC1
inactive: Potency [1] | outcome [2] | Potency [3] | Potency [4] | Potency [5] | Potency [9] | Potency [6] | Potency [8]

O=C(NS(=O)(=O)/C=C/c1ccccc1)c1ccc(F)cc1Cl
inactive: Potency [1] | outcome [2] | Potency [3] | Potency [4] | Potency [5] | Potency [9] | Potency [6] | outcome [7]

COc1cc(C(C)=O)ccc1OCCCN1CCC(c2noc3cc(F)ccc23)CC1
inactive: Potency [1] | outcome [2] | Potency [3] | Potency [4] | Potency [5] | Potency [9] | Potency [6]

CC(C)(C)C(O)/C=C/c1ccc2c(c1)OCO2 (stereo not given)
inactive: Potency [1] | outcome [2] | Potency [3] | Potency [4] | Potency [5] | Potency [9] | Potency [6] | Potency [8]

CCCCCCCC/C=C\CCCCCCCC(=O)OCCO
inactive: Potency [1] | outcome [2] | Potency [3] | Potency [4] | Potency [5] | Potency [9] | Potency [6]

O=NN(CCCl)C(=O)NCCCl
inactive: Potency [1] | outcome [2] | Potency [3] | Potency [4] | Potency [5] | Potency [9] | Potency [6] | outcome [7]

C=CC(=O)NC(C)C
inactive: Potency [1] | outcome [2] | Potency [3] | Potency [4] | Potency [5] | Potency [6] | outcome [7]

CCN(Cc1cccc(S(=O)(=O)O)c1)c1ccc(C(=C2C=CC(=[N+](CC)Cc3cccc(S(=O)(=O)O)c3)C=C2)c2ccc(O)cc2S(=O)(=O)[O-])cc1
inactive: outcome [2] | Potency [4] | outcome [7]
active: Potency [3] 26.5 µM | Potency [5] 10.5 µM | Potency [9] 14.8 µM

CC1CCc2nccnc21 (stereo not given)
inactive: Potency [1] | outcome [2] | Potency [3] | Potency [4] | Potency [5] | Potency [9] | Potency [6] | outcome [7]

Nc1ccn([C@H]2CS[C@@H](CO)O2)c(=O)n1
inactive: outcome [2] | Potency [3] | Potency [4] | Potency [5] | Potency [6] | outcome [7] | Potency [8]

C[C@H](CS)C(=O)N1CCC[C@H]1C(=O)O
inactive: outcome [2] | Potency [3] | Potency [4] | Potency [5] | Potency [6] | outcome [7] | Potency [8]

CCCCCCCCCCCCCOC(=O)CCSCCC(=O)OCCCCCCCCCCCCC
inactive: Potency [1] | outcome [2] | Potency [3] | Potency [4] | activity, negative = cytotoxicity [5] 0.433% [at 19 µM] | activity change, negative = inhibition [9] -3.96% [at 19 µM] | viability change, negative = cytotoxic [6] -10.6% [at 15.8 µM] | activation [7] -14.2% [at 15.8 µM]

CCN(CC)CCNC(=O)c1cc(Cl)c(N)cc1OC
inactive: Potency [1] | outcome [2] | Potency [3] | Potency [4] | Potency [5] | Potency [9] | Potency [6] | outcome [7]

O=S(=O)(Cl)c1c(Cl)cccc1Cl
inactive: Potency [1] | outcome [2] | Potency [3] | Potency [4] | Potency [5] | Potency [9] | Potency [6] | outcome [7]

CCCCCCC(CO)CCCC (stereo not given)
inactive: Potency [1] | outcome [2] | Potency [3] | Potency [4] | Potency [5] | Potency [9] | Potency [6] | Potency [8]

CC(C)C(=O)OCCOc1ccccc1
inactive: Potency [1] | outcome [2] | Potency [3] | Potency [4] | Potency [5] | Potency [9] | Potency [6] | outcome [7]

CC(=O)OCC(=O)[C@@]1(OC(C)=O)[C@@H](C)C[C@H]2[C@@H]3C[C@H](F)C4=CC(=O)C=C[C@]4(C)[C@@]3(F)[C@@H](O)C[C@@]21C
inactive: Potency [1] | outcome [2] | Potency [3] | Potency [4] | Potency [5] | Potency [9] | Potency [6] | outcome [7]

O=C(/C=C/c1ccc([N+](=O)[O-])cc1)c1ccccc1
inactive: Potency [1] | outcome [2] | Potency [3] | Potency [4] | Potency [5] | Potency [9] | Potency [6]

COc1ccc(/C=C/C(=O)c2ccc(OC)cc2OC)cc1
inactive: Potency [1] | outcome [2] | Potency [3] | Potency [4] | Potency [5] | Potency [9] | Potency [6]

Cc1ccc2c(c1)CCCN2
inactive: Potency [1] | outcome [2] | Potency [3] | Potency [4] | Potency [5] | Potency [9] | Potency [6] | outcome [7]

CS(=O)(=O)c1ccc([C@@H](C[C@H]2CCC(=O)C2)C(=O)Nc2cnccn2)cc1Cl
inactive: outcome [2] | Potency [3] | Potency [4] | Potency [5] | Potency [6] | outcome [7] | Potency [8]

O=C(NC(Cc1cc(=O)[nH]c2ccccc12)C(=O)O)c1ccc(Cl)cc1 (stereo not given)
inactive: Potency [1] | outcome [2] | Potency [3] | Potency [4] | Potency [5] | Potency [6] | outcome [7] | Potency [8]

Cc1cccc(C)c1NC(=O)c1cc(S(N)(=O)=O)c(Cl)cc1O
inactive: Potency [1] | outcome [2] | Potency [3] | Potency [4] | Potency [5] | Potency [6] | outcome [7] | Potency [8]

CC(=O)NNC(C)=O
inactive: outcome [2] | Potency [3] | Potency [4] | Potency [5] | Potency [6] | outcome [7] | Potency [8]
